Screens as filed in PubChem BioAssay.
The list is not random: actives were taken first. Their share in the collection is about 12%.
Sfp inh: inhibitors of Bacillus subtilis Sfp phosphopantetheinyl transferase; Biochemical Sfp PPTase activity, qHTS; Potency, µM, for inactives: largest response in the series, negative = inhibition, actives largely listed as inhibitors; 3.5% of 310,000 active; AID 1490;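 also: the enzyme is Sfp with the accession as filed and its product quenches rhodamine fluorescence; 0% = enzyme reaction without inhibitor and -100% = no enzyme wells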
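After 15 min at room temperature with compound, 15 nM Sfp received 5 uM rhodamine-CoA plus 12.5 uM BHQ-2-ybbR (50 mM Hepes pH 7.6, 10 mM MgCl2). Rate came from the fluorescence difference over 30 min, ex 525/em 598 nm.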
JMJD2A Tudor: JMJD2A Tudor domain (human) inhibition | AlphaScreen JMJD2A-Tudor / H3K4me3 peptide binding | Potency, µM (series often up to 114 µM), without a hit: at the top dose activity change, negative = inhibition, hits mostly inhibitors | 4.4% of 390,000 active | AID 504339; also: % is scaled to controls: 0 for no effect and ±100 for the full control effect; nearly all actives have a fitted effect of over 50% in size
BAZ2B block: BAZ2B (human) inhibition; Q9UIF8; AlphaScreen BAZ2B-H3K14Ac peptide displacement; Potency, µM (top dose mostly 114 µM), inactives show at the top dose activity change, negative = inhibition, usual class: inhibitors; 4.4% of 360,000 active; AID 504333; also: % is scaled to controls: 0 for no effect and ±100 for the full control effect; nearly all actives have a fitted effect of over 60% in size
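Compounds, titrated to a top concentration of 110 uM, were incubated 30 min at room temperature with preformed BAZ2B/acetyl-K14 H3 peptide complex (50 nM each). Proximity signal was measured by AlphaScreen after 20 min with beads.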
HP1b chromo inh: blocks HP1-beta chromodomain binding to methylated histone tails. AID 540317. AlphaScreen HP1-beta / biotin-H3K9me3 peptide binding. Potency, µM (titrated, usually from 114 µM), for inactives: top-dose activity change, negative = inhibition, usual class: inhibitors. P83916. 0.56% of 390,000 active; also: nearly all actives have a fitted effect of over 70% in size
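Compound inhibition of the preformed complex between 50 nM HP1-beta and 50 nM biotinylated H3K9me3 peptide was read by AlphaScreen. Buffer was PBS pH 7.4 with 0.01% Tween-20. Incubations ran 30 min at room temperature, with 10 ug/mL donor/acceptor beads.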
G9a block: inhibitors of human histone lysine methyltransferase G9a. Q96KQ7. G9a H3K9 monomethylation, AlphaScreen, 2 h. Potency, µM (top dose mostly 102 µM), inactives show top-dose activity, negative = inhibition, most hits filed as inhibitors. 8.8% of 350,000 active; also: % is scaled to controls: 0 for no effect and ±100 for the full control effect; nearly all actives have a fitted effect of over 75% in size
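Using a bead-based AlphaScreen, monomethylated H3K9 product from 2 h room-temperature reactions (G9a 20 nM, peptide 500 nM, SAM 20 uM) was detected with 0.5 ug/mL rabbit anti-H3K9me1 antibody.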
The depositor's hits bear a star; ? = inconclusive; / = not tested or not shown; ! = not confirmed by another sample; [ ] = dose if it differs, or a comment. Calls follow the shape of the dose curve; as a rule, active = well fitted curve in the direction sought with a large enough effect; inconclusive = small, poorly fitted or top-dose-only effect, or another doubt; inactive = no such curve, though single readings can be large; an effect the other way counts as inactive or inconclusive. Potency is read from the fitted curve at half-maximal effect.

SMILES	Sfp inh	JMJD2A Tudor	BAZ2B block	HP1b chromo inh	G9a block
CC(=NCCCN1CCOCC1)c1c(O)n(Cc2ccccc2)c(=O)[nH]c1=O	-6%	-12%	5%	22%	-51%[59 µM]
c1ccc2sc(C3(N4CCCCC4)CCCCC3)cc2c1	-8%	/	/	/	8.9µM*!
Cc1ccccc1CN1CCc2nc(N3CCN(c4ccccn4)CC3)ncc2C1	/	89µM*	?	20%	-3%[12.7 µM]
O=P(O)(O)CCCl	2%	/	/	/	/
CCCCn1c(=O)c(C(=O)Nc2ccccc2N)c(O)c2ccccc21	-6%	2%	50µM*	46%	/
C=CCNC(=S)/N=C/c1c(O)[nH]c(=O)[nH]c1=O	45µM*	-3%	8%	21%	/
Cc1nc2ccc(P(=O)(O)O)cc2s1	-81%	/	?	/	45µM*
O=C1CN=C(c2ccc(Cl)cc2)c2oc3ccccc3c2N1	2%	-7%	-4%	26%	18%[59 µM]
c1cnc(N2CCCC3(CCNCC3)C2)nc1	2%	/	/	/	-15%[12.7 µM]
COc1ccccc1OCC#CCN1CCCC(C)C1 (centres undefined)	0%	11µM*	25µM*	?	/
CC(C)N1CC=C(c2c[nH]c3ccccc23)CC1	-1%	-7%	3%	33%	?
CC(=O)OC1N=C(c2ccccc2)c2ccccc2NC1=O (centres undefined)	0%	-3%	-34%	17%	6%[59 µM]
C=CCc1c(C)[nH]c(=S)c(C#N)c1C	10µM*	5µM*	-36%	41%	1.1µM*
CN1C(=O)CCS(=O)(=O)[C@@H]1c1ccc(Cl)cc1	14%	/	/	/	5%[21.5 µM]
Cc1ccc(CN2C3CCCC2CC(NC(=S)NCc2ccccc2)C3)cc1 (centres undefined)	-14%	-22%	-17%	31%	/
O=C(c1ccncc1)N1CCC[C@@]2(CCN(Cc3nccs3)C2)C1	21%	/	/	/	-2%[12.7 µM]
C[C@@H]1O[C@@H](O[C@H]2C[C@@H](O)[C@]3(CO)[C@@H]4C(CC[C@]3(O)C2)[C@@]2(O)CC[C@H](C3=CC(=O)OC3)[C@@]2(C)C[C@H]4O)[C@H](O)[C@H](O)[C@H]1O (some centres undefined)	-10%	/	/	/	47%[12.7 µM]
CCOc1ccc(N2C(=O)NC(=O)/C(=C/c3cnc(SC)nc3)C2=O)cc1	28µM*	?	?	-38%	8.9µM*
O=c1c(/C=N/N2CCOCC2)c(O)n(-c2ccccc2)c(=S)n1-c1ccccc1	-23%	-12%	?	11%	50µM*
Cc1ccnc(-n2c(-c3ccccc3)nc3ccccc3c2=O)c1	5%	-3%	0%	20%	13%[59 µM]
O=C(NC1CN2CCC1CC2)c1ccc(-c2ccc([N+](=O)[O-])cc2)o1 (centres undefined)	56µM*	-27%	-30%	-2%	?
CCN1C[C@]2(C)CC[C@H](O)[C@@]34C5C[C@@H]6[C@@H](OC)C[C@@](O)(C5[C@H]6O)[C@@H](CC23)[C@@H]14 (some centres undefined)	18%	/	/	/	/
C=CCc1ccc2c(c1)OCO2	17%	/	/	/	-4%[2.33 µM]
CCCCCc1cc(O)c2c(c1)OC(C)(C)[C@@H]1CCC(C(=O)O)=C[C@H]21	8%	/	/	/	26%[59 µM]
O=c1[nH]c(=S)n(C2CC2)c(O)c1/C=N/Nc1cccc2ccccc12	20µM*	?	?	3%	1.4µM*
SMILES	Sfp inh	JMJD2A Tudor	BAZ2B block	HP1b chromo inh	G9a block
C[C@H]1C[C@@H](C)C(=O)[C@@H]([C@H](O)CC2CC(=O)NC(=O)C2)C1	3%	-23%	18%	13%	29%[12.7 µM]
Cc1ccc2c(c1)CC1(CN2C)C(=O)NC(=O)N(c2ccc(C)c(C)c2)C1=O (centres undefined)	-8%	-16%	-23%	34%	8.9µM*
CCOC(=O)c1cn2nc(OP(=S)(OCC)OCC)cc2nc1C	-14%	79%	77%	122%	20µM*
O=[N+]([O-])c1c(Cl)cccc1-c1c[nH]cc1Cl	-3%	/	/	/	?
C[N+](C)(C)CC(=O)O	/	-31%	7%	15%	40µM*!
O=C(O[C@@H]1Cc2c(O)cc(O)cc2O[C@@H]1c1cc(O)c(O)c(O)c1)c1cc(O)c(O)c(O)c1	11µM*	/	8.9µM*	/	1.8µM*
COc1ccccc1C(=O)Nc1ccc2c(c1)CC1(C(=O)N(C)C(=O)N(C)C1=O)C1CCCN21 (centres undefined)	-5%	-31%	-20%	8%[57 µM]	32µM*
Cc1ccc(N2C(=O)NC(=O)/C(=C\c3cnc(-c4ccccc4)nc3)C2=O)cc1	56µM*	?	1%	-19%	?
N#Cc1cccc(NC(=O)N2CCCC3(CCN(C(=O)Oc4ccccc4)CC3)C2)c1	11%	/	/	/	-3%[12.7 µM]
CN(Cc1ccccc1)Cc1ccccc1OC(=O)N(C)C	16%	-14%	-4%	32%	45µM*
CN1C(=O)C(=Cc2ccc(N3CCOCC3)o2)C(=O)N(C)C1=O	?	0%	-27%	16%	?
CNC(=O)O/N=C/C(C)(C)SC	13%	/	/	/	/
Cc1ccc(Sc2ccc(C=C3C(=O)N(C)C(=O)N(C)C3=O)o2)cc1	8.9µM*	-28%	?	?	/
S=c1[nH]nc(-c2cccs2)n1C1CCCCC1	?	6.3µM*	-4%	10%	/
O=C(NC1(C(F)(F)F)Oc2ccccc2O1)N1CCC2(CC1)OCCO2	-1%	45µM*	-5%	?	1.8µM*
Cc1cc2oc(=O)cc(-c3cc4ccccc4o3)c2cc1OC(=O)N(C)C	3%	-24%	-1%	18%	40%
C[C@@H]1NCCc2cc(O)c(O)cc21	?	20µM*	-4%	?	1.8µM*
N#Cc1cccc(NC(=O)c2sc3nc4c(cc3c2N)N2CCC4CC2)c1	/	17%	5%	57%	1%[59 µM]
C=CCN1C(=O)NC(=O)C(Cc2ccc(OC)c(OC)c2)C1=O (centres undefined)	?	-2%	3%	19%	?
CN1CCc2nc(SCC(=O)OC(C)(C)C)c(C#N)cc2C1	-14%	1%	-17%	27%	50µM*
O=C(O)Cn1cc(/C=C2\C(=O)NC(=O)N(Cc3ccco3)C2=O)c2ccccc21	28µM*	79µM*	71µM*	-31%	16µM*
Cn1c(O)c(C(c2ccccn2)c2c(O)n(C)c(=S)[nH]c2=O)c(=O)[nH]c1=S	79µM*	79µM*	50µM*	35%	22%[0.0925 µM]
CC(C)(C)c1cc(O)ccc1O	40µM*	/	/	/	4.5µM*
